# Assay results from PubChem BioAssay (NCI).
# About 83,000 compounds went through this panel and 20% of them were active in at least one assay; those are over-represented in the sample as a whole.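 Assay: single dose, 48 h. Readout: percent growth (0 = no net growth; negative = cell death). Active: <10.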 A number with no mark means an inactive call. Activity calls are given as the source filed them.
# Assays:
# Experiment in all cases: NCI-60 one-dose screen, 48 h (100 = growth as untreated, 0 = no growth, -100 = all killed)
# Conditions in all cases: 10 µM unless noted
# SK-MEL-2 melanoma = tested on: SK-MEL-2 melanoma
# EKVX NSCLC = tested on: EKVX NSCLC
# SN12C renal = tested on: SN12C renal
# UO-31 renal = tested on: UO-31 renal
# TK-10 renal = tested on: TK-10 renal
# ACHN renal = tested on: ACHN renal
# CAKI-1 renal = tested on: CAKI-1 renal
# A498 renal = tested on: A498 renal
# CCRF-CEM leukemia = tested on: CCRF-CEM leukemia
# MOLT-4 leukemia = tested on: MOLT-4 leukemia
Compound,growth (SK-MEL-2 melanoma),growth (EKVX NSCLC),growth (SN12C renal),growth (UO-31 renal),growth (TK-10 renal),growth (ACHN renal),growth (CAKI-1 renal),growth (A498 renal),growth (CCRF-CEM leukemia),growth (MOLT-4 leukemia)
O=C(/C=C/c1ccc2ccccc2c1)Nc1ncc(Cc2ccccc2)s1,98.1%,71.4%,43.9%,43.5%,22.6%,6.83% (active),45.1%,86.2%,49.2%,65.8%
N#CCCCCCn1c2ccccc2c2c3[nH]c(=O)[nH]c(=O)c3c3c4ccccc4n(CCCCCC#N)c3c21,78.5%,80.7%,26.2%,61.1%,65.6%,54%,93.2%,54.5%,74.5%,69.5%
COC(=O)[C@]12CC[C@@H](C)[C@H](C)[C@@H]1C1=CC[C@@H]3[C@@]4(C)C[C@@H](O)[C@H](O)[C@@](C)(CO)C4=CC[C@@]3(C)[C@]1(C)CC2,-36.9% (active),-71.8% (active),-71.5% (active),-48.9% (active),-17.7% (active),-83.7% (active),-10.2% (active),-94.7% (active),-33.6% (active),-47.4% (active)
COc1ccc(-c2nc(Nc3ccc(-c4nc5ccccc5[nH]4)cc3)nc(N3CCOCC3)n2)cc1,-19.2% (active),7.91% (active),40.8%,-43.5% (active),43.9%,9% (active),-56.6% (active),-32.1% (active),-1.84% (active),1.78% (active)
C[C@]12CC[C@@H]3c4ccc(O)cc4CC[C@H]3[C@@H]1C[C@H](O)[C@@H]2O,104%,67.4%,94.9%,78.2%,100%,93.7%,90.5%,92.6%,103%,109%
O=[N+]([O-])c1cc(S(=O)(=O)c2ccc(F)c([N+](=O)[O-])c2)ccc1F,112%,117%,108%,86.1%,119%,97.1%,109%,107%,46.2%,23.2%
CC1(C)C=CC[C@]2(C)[C@H]3CC[C@@H]4[C@H]5[C@H](C(=O)/C=C/c6cccnc6)CC[C@]5(CO)CC[C@@]4(C)[C@]3(C)CC[C@@H]12,-66.1% (active),-36.7% (active),-40% (active),-100% (active),-90.7% (active),-100% (active),-75.5% (active),-78.8% (active),-2.65% (active),-30.6% (active)
N#CC1=C(N)Oc2ccc3ccccc3c2C1c1ccccc1Cl (stereo not given),45.9%,42.5%,50%,48.9%,118%,49.9%,34.5%,40.1%,26.1%,26.7%
Cc1ccc(Sc2sc(-c3ccccc3)nc2[P+](c2ccccc2)(c2ccccc2)c2ccccc2)cc1,-37.8% (active),5.57% (active),6% (active),-39.1% (active),14.7%,6.46% (active),-14.2% (active),-43.5% (active),7.63% (active),-48.2% (active)
CCCNc1nc(N(C)O)nc(N(C)O)n1,74.1%,36.9%,47.1%,21.7%,65.1%,14.5%,25%,22.3%,6.78% (active),14.8%
CC1(C)c2ccccc2C(=O)C1(Br)Cc1ccccc1 (stereo not given),103%,94.5%,95.4%,56.6%,105%,87.7%,50.5%,89.7%,26.4%,16.4%
COc1cc2nc(Cl)nc(Nc3cccc(C(=O)/C=C/c4ccccc4)c3)c2cc1OC,86.8%,81.5%,59.5%,50.8%,143%,13.7%,48.4%,90.6%,28.9%,34.5%
COc1ccc(-c2n[nH]nc2-c2cc3ccccc3s2)cc1O,32.3%,41.9%,32.4%,40.5%,57%,44.4%,38.9%,1.86% (active),16%,15.1%
CC(C)(C)c1ccc(OCCCCCCCN2CCNCC2)cc1,103%,70%,58.8%,33.3%,105%,13.6%,44.8%,79.9%,17.8%,0.604% (active)
Cc1ccc(-c2ccc(/C=C(\C#N)c3nc(-c4ccco4)cs3)o2)cc1,104%,52.1%,97.1%,79%,69.9%,98.6%,94.5%,106%,79.1%,94.6%
Cc1ccc(/C=C(\C#N)c2cc3ccccc3n2C)cc1,75.7%,48.4%,39.5%,56.8%,99.3%,42.9%,34.4%,10.4%,13.9%,21.6%
COC(=O)[C@]12CC[C@@H](C)[C@H](C)[C@@H]1C1=CC[C@@H]3[C@@]4(C)C[C@@H](OC(C)=O)[C@H](O)[C@@](C)(CO)[C@@H]4[C@H](O)C[C@@]3(C)[C@]1(C)CC2,-84.2% (active),-91.8% (active),-78.3% (active),-74.1% (active),-96.9% (active),-88.3% (active),-85.6% (active),-95.9% (active),-68% (active),-55.9% (active)
c1ccc2[nH]c(-c3ccc(Nc4nc(N5CCCCC5)nc(N5CCOCC5)n4)cc3)nc2c1,-20.6% (active),27.7%,52.4%,-37.8% (active),58.8%,22.9%,-46.9% (active),-28.6% (active),8.74% (active),13.7%
CCN1CCN(C(=O)[C@]23CCC(C)(C)C[C@H]2C2=CC[C@@H]4[C@@]5(C)CC/C(=N/O)C(C)(C)[C@@H]5CC[C@@]4(C)[C@]2(C)CC3)CC1,95.6%,58.4%,16.2%,37%,136%,28.4%,54.3%,85.2%,38.3%,31%
COC(=O)[C@]12CC[C@@H](C)[C@H](C)[C@@H]1C1=CC[C@@H]3[C@@]4(C)C[C@@H](OC(C)=O)[C@H](OC(C)=O)[C@@](C)(COC(C)=O)[C@@H]4[C@H](O)C[C@@]3(C)[C@]1(C)CC2,-2.42% (active),10.7%,11%,10.9%,-1.29% (active),11.8%,11.6%,5.15% (active),12%,3.95% (active)
CCc1cccc(CC)c1NC(=O)c1sc2nc3c(cc2c1N)CCCC3,56.3%,88.9%,83.5%,57.7%,90.5%,71.8%,64.6%,40.2%,60.7%,61.9%
CN1CCN(c2nc(-c3csc(-c4cccs4)n3)cc3ccccc23)CC1,39.7%,68.3%,71%,59.8%,79%,31.4%,39.6%,10.5%,30.7%,9.46% (active)
COc1ccc(-n2c(/C=C/c3ccc(O)c(OC)c3)cc(/C=C/c3ccc(O)c(OC)c3)nc2=O)cc1,84.9%,56.7%,66.6%,47.8%,104%,69.5%,87.4%,113%,15.2%,17.2%
COc1cc2ncnc(Nc3ccc(OCc4cccc(F)c4)c(Cl)c3)c2cc1NC(=O)C1CCCC1,86.2%,37.6%,85.2%,30.5%,18.4%,47.6%,55.9%,20.8%,92.6%,84%
CC1(C)NCCC[C@]2(C)[C@H]3CC[C@@H]4[C@H]5[C@H](C(=O)/C=C/c6ccccn6)CC[C@]5(CO)CC[C@@]4(C)[C@]3(C)CC[C@@H]12,108%,101%,62.4%,66.8%,176%,73.4%,32.7%,84%,12.3%,3.77% (active)
